The list is not random: actives were taken first. Their share in the collection is about 32%.
CYP2C9 activ: human CYP2C9 activators, primary screen, biochemical, luminescence; recombinant CYP2C9, luciferin-H conversion; active compounds read high; factor 1 = untreated enzyme, 0 = blocked; activation factor at 5 µM; hit rate 1.4% among 96,000; AID 1024, 2008;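 active means activation factor of 2 or more for CYP2C9 at a 5 µM dose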;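 further: 0 = sulfaphenazole-blocked wells and 1 = vehicle-only wells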
CYP2C19 inhib: blockers of cytochrome P450 2C19 activity – biochemical, luminescence, ADME assay, primary screen; AID 778, 2007; hit rate 21% among 96,000; inhibition, % at 5 µM; P33261; CYP2C19 Supersomes, luciferin-H EGE luminescence, 30 min;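 active means CYP2C19 inhibition above a set limit at 5 µM in the primary screen, cut at about 50% in these data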;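 further: plate controls were negative control wells for no effect and 2.5 mM tranylcypromine positive control for full effect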
Target sequence (P33261 whole entry, looked up): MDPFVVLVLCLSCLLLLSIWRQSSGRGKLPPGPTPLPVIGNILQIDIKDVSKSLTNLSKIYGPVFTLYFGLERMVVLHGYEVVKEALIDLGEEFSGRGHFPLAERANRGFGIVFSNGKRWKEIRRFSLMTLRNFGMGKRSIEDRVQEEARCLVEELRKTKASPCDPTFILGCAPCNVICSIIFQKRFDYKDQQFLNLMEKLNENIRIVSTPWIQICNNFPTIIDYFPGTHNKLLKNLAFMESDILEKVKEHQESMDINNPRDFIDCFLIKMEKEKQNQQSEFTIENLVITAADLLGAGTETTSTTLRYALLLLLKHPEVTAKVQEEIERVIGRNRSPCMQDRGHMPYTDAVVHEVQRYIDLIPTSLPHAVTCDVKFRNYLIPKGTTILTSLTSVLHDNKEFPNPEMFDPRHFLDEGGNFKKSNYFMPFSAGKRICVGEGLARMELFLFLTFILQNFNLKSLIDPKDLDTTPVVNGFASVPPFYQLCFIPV
CYP2C9 inhib: blockers of cytochrome P450 2C9 activity – biochemical, luminescence, ADME assay, primary screen; P11712; CYP2C9 Supersomes, luciferin-H conversion; inhibition, % at 5 µM; hit rate 20% among 96,000; AID 777, 2007;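 active means blocking of liver enzyme CYP2C9 beyond about 50% at 5 µM, limit read from the data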
PostGolgi ctrl: growth inhibition of yeast control strain, primary screen, counter-screen for post-Golgi transport modulator project; efflux-deficient yeast background strain, growth absorbance A615, 16 h; inhibition, % at 10 µM; hit rate 5% among 98,000
PostGolgi yeast: phenotypic screen on post-Golgi transport, primary screen | post-Golgi transport phenotypic cell assay | inhibition, % at 10 µM | hit rate 0.9% among 98,000;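 further: yeast cells grown in 1536-well plates; yeast grown about 18 h at 30C before absorbance read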
CYP2C19 activ: human CYP2C19 activators, primary screen, biochemical, luminescence | Cytochrome P450 2C19 (Homo sapiens), P33261 | recombinant CYP2C19, luciferin-H EGE luminescence; active compounds read high; 0 = fully inhibited enzyme, 1 = untreated enzyme | activation factor at 5 µM | 96,000 tested, under 10 active;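 active means activation factor of at least 2 at 5 µM in the primary screen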;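 further: 0 = wells with 2.5 mM tranylcypromine and 1 = vehicle-only wells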
An asterisk follows results filed as active; · = no result given. Unless noted, no stated cut-off is given here; in the data, active means inhibition above about 30%; inactive means the rest.

SMILES | CYP2C9 activ | CYP2C19 inhib | CYP2C9 inhib | PostGolgi ctrl | PostGolgi yeast | CYP2C19 activ
COc1ccccc1-c1nc(C#N)c(N2CCN(C(c3ccccc3)c3ccccc3)CC2)o1 | 0.8 | 14 | 22 | 5 | -5 | 0.9
Cc1c(Cl)cccc1NC(=O)CN1C(=O)CSc2ncccc21 | 3.6* | 64* | -256 | 9 | -7 | 0.4
COc1ccc(-n2c(N)c(C(=O)NCc3cccnc3)sc2=S)cc1 | 1 | 7 | 4 | 1 | -3 | 0.9
C=C(C)n1c(=O)[nH]c2ccccc21 | 1.1 | -19 | -15 | -2 | 4 | 1.2
C=CCNc1sc(C(=O)c2cccs2)c(N)c1C#N | · | · | · | 14 | 3 | ·
CCn1c(=O)c(C(=O)CN2CCCc3ccccc32)c(N)n(Cc2ccccc2)c1=O | 0.1 | 81* | 93* | 6 | 1 | 0.2
Cc1ccc2nc(C3CCN(CC(=O)N4CCCCCC4)CC3)[nH]c2c1 | 0.9 | 4 | 10 | -4 | 2 | 1
Cc1cccc(CCNS(=O)(=O)c2ccc(S(=O)(=O)N3CCCCC3)cc2)c1 | 0.7 | -6 | 32 | 5 | -3 | 1.1
Cc1cccc(N(C(=O)CNC(=O)c2cccs2)C(C(=O)NC2CCCC2)c2cccnc2)c1 (configuration not stated) | 0.8 | 26 | 19 | 4 | -2 | 0.7
CN(Cc1c(O)ccc2c1oc(=O)c1ccccc12)C1CCCCC1 | 0.7 | 50* | 26 | 6 | 4 | 0.5
CN1CCN(S(=O)(=O)c2ccc(-c3noc(C4CCN(S(C)(=O)=O)CC4)n3)cc2)CC1 | 1.1 | -5 | -9 | 2 | -2 | 1.1
CN(C)CCCNC(=O)c1ccc(Cl)c(S(=O)(=O)N(C)c2ccccc2)c1 | 1 | 97* | -5 | -4 | -15 | 0
CC(=O)c1cnc2nc(C)nn2c1C | 1 | 6 | -3 | -5 | 32* | 0.9
Cc1noc(C)c1S(=O)(=O)Nc1ccc(C(=O)N2CCc3ccccc3C2)cc1 | 0.4 | 13 | 59* | -4 | -1 | 0.9
CCN(c1ccc(C)c(C)c1)S(=O)(=O)c1ccc2c(c1)CCN2C(=O)CCC(=O)O | 0.5 | -12 | 52* | 4 | 15 | 1.1
Cc1ccc(C(=O)C(C)OC(=O)C2CC(=O)N(C3CCCCC3)C2)cc1 (configuration not stated) | 0.9 | 0 | 13 | 1 | 4 | 1
O=C(COC(=O)CCOc1ccccc1)NCc1ccco1 | 0.6 | 9 | 38 | -3 | 3 | 0.9
OC12CCCCC1C(c1ccc3c(c1)OCO3)N(Cc1cccc(F)c1)CC2 (configuration not stated) | 0.2 | 79* | 79* | 13 | 5 | 0.2
CO/N=C(\Cn1ncc(N2CCCC2)c(Br)c1=O)c1ccc(Cl)cc1 | 0.1 | 89* | 86* | 19 | -15 | 0.1
COCCCNc1oc(-c2ccccc2F)nc1C#N | 0.4 | 66* | 58* | 0 | 1 | 0.3
OCCN(Cc1ccccc1)Cc1ccc(C(F)(F)F)cc1 | 0.5 | 95* | 50* | 5 | 2 | 0
Cc1nn(Cc2cccc(C(=O)Nc3ccn(Cc4ccccc4)n3)c2)c(C)c1[N+](=O)[O-] | 0.8 | 8 | 24 | 6 | -11 | 0.9
COCCN1C(=O)C(=O)/C(=C(/O)c2cccc(OC)c2)C1c1ccco1 (configuration not stated) | 1.1 | 16 | -10 | 32* | -4 | 0.8
COc1ccc(C2c3c(ccc4ccccc34)Oc3ncn4nc(CO/N=C/c5ccccc5)nc4c32)cc1 (configuration not stated) | 0.4 | 0 | 56* | 0 | -1 | 1
O=C(NCc1ccco1)c1ccc2c(c1)N(Cc1ccccc1)C(=O)CS2 | 0.2 | 35 | 78* | 17 | -7 | 0.7
Cc1cc2ncn(C3CC(=O)N(Cc4ccc(N5CCCC5=O)cc4)C3=O)c2cc1C (configuration not stated) | 0.6 | 30 | 37 | 9 | 1 | 0.7
CC(NS(=O)(=O)c1ccc(CCC(=O)NCc2cccnc2)cc1)c1ccccc1 (configuration not stated) | 0.3 | 58* | 71* | 1 | -7 | 0.4

Screening results: PubChem BioAssay, several laboratories
